The whole screen tested about 5,500 compounds, of which about 2,000 (36%) were called active. Not shown: some 18% with an inconclusive outcome. No stated cut-off is given here; in the data, active means normalized growth mostly below about 0.91 (no sharp cut-off); inconclusive means no clear call, values can overlap the other calls; inactive means mostly above about 0.92. The list shows a part of the results.
Assay: chemical genetic growth profiling, strain panel (AID 1159580);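 further: tested at 20 µM; growth read once vehicle control cultures reached saturation at 30 °C; 1 = growth at the plate median or of vehicle wells; lower values mean less growth of the strain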
Conditions: growth OD

Measured: normalized growth

CN(C)CC[C@H](c1ccc(Cl)cc1)c1ccccn1
inactive: S. cerevisiae deletion strains, locus YJR075W, strain HOC1, hits give low values 0.994 | S. cerevisiae deletion strains, locus YKL009W, strain mrt4, hits give low values 1.01 | S. cerevisiae deletion strains, locus YKL068W, hits give low values 0.997 | S. cerevisiae deletion strains, locus YKL085W, strain MDH1 (second series), hits give low values 0.995 | S. cerevisiae deletion strains, locus YKL085W, strain MDH1, hits give low values 0.995 | S. cerevisiae deletion strains, locus YKL160W, strain elf1, hits give low values 0.994 | S. cerevisiae deletion strains, locus YKL190W, strain CNB1, hits give low values 1 | S. cerevisiae deletion strains, locus YKR001C, strain vps1, hits give low values 0.989 | S. cerevisiae deletion strains, locus YKR026C, strain gcn3, hits give low values 1 | S. cerevisiae deletion strains, locus YKR091W, strain srl3, hits give low values 1.01 | S. cerevisiae deletion strains, locus YLL001W, strain dnm1, hits give low values 0.991 | S. cerevisiae deletion strains, locus YLL026W, hits give low values 0.997 | S. cerevisiae deletion strains, locus YLL041C, strain sdh2, hits give low values 0.992 | S. cerevisiae deletion strains, locus YLR027C, strain aat2, hits give low values 1 | S. cerevisiae deletion strains, locus YLR039C, strain RIC1, hits give low values 1.04 | S. cerevisiae deletion strains, locus YLR058C, strain SHM2, hits give low values 1 | S. cerevisiae deletion strains, locus YLR102C, strain apc9, hits give low values 0.989 | S. cerevisiae deletion strains, locus YLR113W, strain HOG1, hits give low values 1.02 | S. cerevisiae deletion strains, locus YLR221C, strain rsa3, hits give low values 1.01 | S. cerevisiae deletion strains, locus YLR258W, strain gsy2, hits give low values 0.993 | S. cerevisiae deletion strains, locus YLR262C, strain YPT6 (second series), hits give low values 1.01 | S. cerevisiae deletion strains, locus YLR262C, strain YPT6, hits give low values 1 | S. cerevisiae deletion strains, locus YLR268W, strain sec22, hits give low values 0.965 | S. cerevisiae deletion strains, locus YLR320W, strain mms22, hits give low values 0.997 | S. cerevisiae deletion strains, locus YLR330W, strain CHS5, hits give low values 1.01 | S. cerevisiae deletion strains, locus YLR342W, strain FKS1 (second series), hits give low values 1.02 | S. cerevisiae deletion strains, locus YLR342W, strain FKS1, hits give low values 1 | S. cerevisiae deletion strains, locus YLR357W, strain rsc2, hits give low values 0.959 | S. cerevisiae deletion strains, locus YLR370C, strain arc18, hits give low values 1 | S. cerevisiae deletion strains, locus YLR371W, strain rom2, hits give low values 0.991 | S. cerevisiae deletion strains, locus YLR384C, strain iki3, hits give low values 0.996 | S. cerevisiae deletion strains, locus YLR418C, strain cdc73, hits give low values 0.994 | S. cerevisiae deletion strains, locus YML016C, strain PPZ1, hits give low values 1 | S. cerevisiae deletion strains, locus YML032C, strain rad52, hits give low values 0.966 | S. cerevisiae deletion strains, locus YML120C, strain ndi1, hits give low values 1.01 | S. cerevisiae deletion strains, locus YML124C, strain tub3, hits give low values 0.994 | S. cerevisiae deletion strains, locus YMR058W, strain fet3, hits give low values 1 | S. cerevisiae deletion strains, locus YMR078C, strain ctf18, hits give low values 0.993 | S. cerevisiae deletion strains, locus YMR125W, strain sto1, hits give low values 0.997 | S. cerevisiae deletion strains, locus YMR129W, hits give low values 1 | S. cerevisiae deletion strains, locus YMR205C, strain PFK2, hits give low values 1.02 | S. cerevisiae deletion strains, locus YMR223W, strain ubp8, hits give low values 1.01 | S. cerevisiae deletion strains, locus YMR231W, strain pep5, hits give low values 0.993 | S. cerevisiae deletion strains, locus YMR263W, strain SAP30, hits give low values 1.02 | S. cerevisiae deletion strains, locus YMR307W, strain GAS1, hits give low values 0.99 | S. cerevisiae deletion strains, locus YNL067W, strain RPL9B, hits give low values 0.999 | S. cerevisiae deletion strains, locus YNL071W, strain lat1, hits give low values 0.998 | S. cerevisiae deletion strains, locus YNL128W, strain TEP1, hits give low values 1.01 | S. cerevisiae deletion strains, locus YNL153C, strain GIM3, hits give low values 0.992 | S. cerevisiae deletion strains, locus YNL183C, strain NPR1, hits give low values 0.956 | S. cerevisiae deletion strains, locus YNL209W, strain ssb2, hits give low values 1 | S. cerevisiae deletion strains, locus YNL233W, strain BNI4, hits give low values 1.01 | S. cerevisiae deletion strains, locus YNL248C, strain rpa49, hits give low values 0.945 | S. cerevisiae deletion strains, locus YNL250W, strain rad50, hits give low values 0.977 | S. cerevisiae deletion strains, locus YNL271C, strain bni1, hits give low values 0.988 | S. cerevisiae deletion strains, locus YNL298W, strain CLA4, hits give low values 0.996 | S. cerevisiae deletion strains, locus YNL307C, strain MCK1, hits give low values 1 | S. cerevisiae deletion strains, locus YNL322C, strain KRE1 (second series), hits give low values 1.02 | S. cerevisiae deletion strains, locus YNL322C, strain KRE1, hits give low values 1 | S. cerevisiae deletion strains, locus YNR049C, strain mso1, hits give low values 0.996 | S. cerevisiae deletion strains, locus YNR052C, strain pop2, hits give low values 0.989 | S. cerevisiae deletion strains, locus YOL006C, strain TOP1, hits give low values 1 | S. cerevisiae deletion strains, locus YOL012C, strain htz1 0.629 | S. cerevisiae deletion strains, locus YOL147C, strain pex11, hits give low values 0.991 | S. cerevisiae deletion strains, locus YOR001W, strain rrp6, hits give low values 0.987 | S. cerevisiae deletion strains, locus YOR061W, strain CKA2, hits give low values 1.01 | S. cerevisiae deletion strains, locus YOR069W, strain VPS5, hits give low values 1 | S. cerevisiae deletion strains, locus YOR070C, strain gyp1, hits give low values 0.997 | S. cerevisiae deletion strains, locus YOR080W, strain dia2, hits give low values 0.997 | S. cerevisiae deletion strains, locus YOR083W, strain WHI5, hits give low values 0.997 | S. cerevisiae deletion strains, locus YOR106W, strain vam3, hits give low values 1.01 | S. cerevisiae deletion strains, locus YOR136W, strain idh2, hits give low values 0.992 | S. cerevisiae deletion strains, locus YOR144C, strain elg1, hits give low values 0.988 | S. cerevisiae deletion strains, locus YOR184W, strain ser1, hits give low values 1.02 | S. cerevisiae deletion strains, locus YOR231W, strain MKK1, hits give low values 0.998 | S. cerevisiae deletion strains, locus YOR265W, strain rbl2, hits give low values 1 | S. cerevisiae deletion strains, locus YOR270C, strain vph1, hits give low values 1.01 | S. cerevisiae deletion strains, locus YOR290C, strain snf2, hits give low values 0.998 | S. cerevisiae deletion strains, locus YOR316C, strain cot1, hits give low values 0.995 | S. cerevisiae deletion strains, locus YPL051W, strain arl3, hits give low values 1.01 | S. cerevisiae deletion strains, locus YPL055C, strain LGE1, hits give low values 1.02 | S. cerevisiae deletion strains, locus YPL078C, strain atp4, hits give low values 0.989 | S. cerevisiae deletion strains, locus YPL106C, strain sse1, hits give low values 1.01 | S. cerevisiae deletion strains, locus YPL240C, strain hsp82, hits give low values 0.997 | S. cerevisiae deletion strains, locus YPL241C, strain CIN2, hits give low values 1 | S. cerevisiae deletion strains, locus YPL256C, strain CLN2, hits give low values 0.985 | S. cerevisiae deletion strains, locus YPR119W, strain clb2, hits give low values 0.989 | S. cerevisiae deletion strains, locus YPR141C, strain kar3, hits give low values 0.98 | S. cerevisiae deletion strains, locus YPR163C, strain tif3, hits give low values 0.992 | S. cerevisiae deletion strains, locus YPR167C, strain met16, hits give low values 0.994 | S. cerevisiae deletion strains, strain wtn01, hits give low values 0.995 | S. cerevisiae strains, strain wild type, hits give low values 1.01

— PubChem BioAssay AID1159580 (chemical genetic matrix, 2015)
